# Results taken from article PMC7862700, “An all-to-all approach to the identification of sequence-specific readers for epigenetic DNA modifications on cytosine”.
# Legend:
# Assay in all cases: DAPPL (digital affinity profiling via proximity ligation, sequencing); 10 mM Tris-HCl pH 7.5, 50 mM NaCl, 1 mM DTT, 4% glycerol, room temperature, 30 min; GST-TFs on glutathione beads, 16-mer random dsDNA library, 0.1% formaldehyde crosslink after washing; high values mean tight binding
# Conditions in all cases: protein: recombinant; tags: N-terminal GST; dsDNA, one strand shown
# GABPA = biological target: T1, GABPA (Homo sapiens, UniProt Q06546 1-454)
# T1 sequence: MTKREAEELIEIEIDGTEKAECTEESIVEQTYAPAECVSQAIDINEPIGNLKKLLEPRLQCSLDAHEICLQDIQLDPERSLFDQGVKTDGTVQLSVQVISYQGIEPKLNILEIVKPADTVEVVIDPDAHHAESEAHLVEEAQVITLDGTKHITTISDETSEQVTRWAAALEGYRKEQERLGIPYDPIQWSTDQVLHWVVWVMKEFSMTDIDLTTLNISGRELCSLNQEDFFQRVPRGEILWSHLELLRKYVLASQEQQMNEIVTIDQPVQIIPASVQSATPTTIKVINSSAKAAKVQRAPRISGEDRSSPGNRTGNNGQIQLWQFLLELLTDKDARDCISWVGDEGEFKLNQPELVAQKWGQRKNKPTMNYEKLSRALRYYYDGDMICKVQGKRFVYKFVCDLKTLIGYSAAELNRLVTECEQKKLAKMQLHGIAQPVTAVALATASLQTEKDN
# How it was run: (§1)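 A tag-only sample was pooled with DNA-barcoded human transcription factors that had been expressed in yeast as GST fusions and captured on glutathione beads. The pools were incubated for 30 min at room temperature with 200 nmole of a random double-stranded 16-mer DNA library in Tris/NaCl/DTT/glycerol buffer, then washed, crosslinked with 0.1% formaldehyde, proximity-ligated (BsaI/T4 ligase, 1 h, 37 °C), PCR-amplified and sequenced on an Illumina NextSeq500. Binding signal is each hexamer's read frequency for a factor divided by its frequency for the tag-only sample.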
# FEV = biological target: T2, FEV (Homo sapiens, UniProt Q99581 1-238)
# T2 sequence: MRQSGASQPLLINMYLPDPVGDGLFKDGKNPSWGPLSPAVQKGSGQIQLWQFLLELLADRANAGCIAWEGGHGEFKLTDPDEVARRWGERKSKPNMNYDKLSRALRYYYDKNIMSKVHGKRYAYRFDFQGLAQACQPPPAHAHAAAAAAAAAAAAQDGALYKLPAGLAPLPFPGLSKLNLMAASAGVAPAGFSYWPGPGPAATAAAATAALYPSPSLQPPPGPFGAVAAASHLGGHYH
# How it was run: as §1
# SPIC = biological target: T3, SPIC (Homo sapiens, UniProt Q8N5J4 1-248)
# T3 sequence: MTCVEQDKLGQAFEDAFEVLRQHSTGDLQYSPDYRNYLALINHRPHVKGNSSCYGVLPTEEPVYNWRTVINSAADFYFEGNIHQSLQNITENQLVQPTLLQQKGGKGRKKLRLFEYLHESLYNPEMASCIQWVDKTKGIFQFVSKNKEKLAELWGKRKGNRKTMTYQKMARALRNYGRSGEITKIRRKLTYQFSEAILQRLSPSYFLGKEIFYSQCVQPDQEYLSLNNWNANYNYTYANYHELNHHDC
# How it was run: as §1
# ELF4 = ELF4 (Homo sapiens, UniProt Q99607 1-663)
# Sequence of ELF4 (Q99607 whole entry): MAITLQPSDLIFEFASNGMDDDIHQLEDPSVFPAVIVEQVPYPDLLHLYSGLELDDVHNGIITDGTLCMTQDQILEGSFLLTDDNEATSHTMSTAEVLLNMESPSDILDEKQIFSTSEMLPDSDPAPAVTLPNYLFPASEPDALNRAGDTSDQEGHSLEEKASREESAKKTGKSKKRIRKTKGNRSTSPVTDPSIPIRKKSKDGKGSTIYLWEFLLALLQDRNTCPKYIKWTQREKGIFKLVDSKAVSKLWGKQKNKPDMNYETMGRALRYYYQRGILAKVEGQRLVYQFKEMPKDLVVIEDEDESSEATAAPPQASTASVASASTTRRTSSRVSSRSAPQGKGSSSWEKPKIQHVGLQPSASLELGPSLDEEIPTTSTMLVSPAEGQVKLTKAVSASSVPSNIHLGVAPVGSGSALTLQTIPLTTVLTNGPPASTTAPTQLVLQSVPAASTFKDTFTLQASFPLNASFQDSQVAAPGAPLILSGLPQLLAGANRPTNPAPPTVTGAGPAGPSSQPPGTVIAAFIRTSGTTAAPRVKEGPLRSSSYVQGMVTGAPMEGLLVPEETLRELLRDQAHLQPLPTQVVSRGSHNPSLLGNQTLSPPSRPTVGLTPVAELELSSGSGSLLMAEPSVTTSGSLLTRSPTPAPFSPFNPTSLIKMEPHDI
# How it was run: as §1
# ETV2 = biological target: T4, ETV2 (Homo sapiens, UniProt O00321 1-342)
# T4 sequence: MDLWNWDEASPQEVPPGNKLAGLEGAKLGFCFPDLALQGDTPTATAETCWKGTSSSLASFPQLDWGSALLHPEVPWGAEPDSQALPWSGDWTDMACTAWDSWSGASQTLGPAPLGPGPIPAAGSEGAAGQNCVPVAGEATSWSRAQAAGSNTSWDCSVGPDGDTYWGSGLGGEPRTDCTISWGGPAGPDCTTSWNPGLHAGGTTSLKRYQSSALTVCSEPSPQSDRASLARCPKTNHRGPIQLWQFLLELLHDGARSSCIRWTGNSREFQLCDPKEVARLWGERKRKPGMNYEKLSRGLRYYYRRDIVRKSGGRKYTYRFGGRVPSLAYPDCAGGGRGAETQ
# How it was run: as §1
# CRX = CRX (Homo sapiens, UniProt O43186 1-299)
# Sequence of CRX (O43186 whole entry): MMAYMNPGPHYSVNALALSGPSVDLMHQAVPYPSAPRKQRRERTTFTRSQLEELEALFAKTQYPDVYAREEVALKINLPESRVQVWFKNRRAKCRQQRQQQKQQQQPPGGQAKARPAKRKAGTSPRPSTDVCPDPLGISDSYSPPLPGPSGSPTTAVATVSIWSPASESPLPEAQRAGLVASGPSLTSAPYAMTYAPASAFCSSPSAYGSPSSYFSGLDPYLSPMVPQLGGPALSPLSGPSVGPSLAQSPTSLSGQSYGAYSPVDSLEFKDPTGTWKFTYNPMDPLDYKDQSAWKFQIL
# How it was run: as §1
# ETS2 = biological target: T5, ETS2 (Homo sapiens, UniProt P15036 1-469)
# T5 sequence: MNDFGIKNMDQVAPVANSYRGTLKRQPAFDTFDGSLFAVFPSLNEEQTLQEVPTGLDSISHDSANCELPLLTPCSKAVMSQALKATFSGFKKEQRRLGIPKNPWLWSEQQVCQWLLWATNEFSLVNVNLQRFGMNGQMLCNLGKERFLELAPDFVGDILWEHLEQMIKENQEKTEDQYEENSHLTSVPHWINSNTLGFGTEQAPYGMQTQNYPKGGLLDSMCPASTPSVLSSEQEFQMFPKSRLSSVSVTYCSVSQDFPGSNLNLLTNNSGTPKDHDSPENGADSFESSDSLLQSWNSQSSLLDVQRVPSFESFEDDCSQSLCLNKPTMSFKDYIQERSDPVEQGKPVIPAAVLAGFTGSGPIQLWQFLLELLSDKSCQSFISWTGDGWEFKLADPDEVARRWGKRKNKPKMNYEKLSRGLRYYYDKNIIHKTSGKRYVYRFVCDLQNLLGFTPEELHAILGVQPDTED
# How it was run: as §1
# ETV7 = biological target: T6, ETV7 (Homo sapiens, UniProt Q9Y603 1-341)
# T6 sequence: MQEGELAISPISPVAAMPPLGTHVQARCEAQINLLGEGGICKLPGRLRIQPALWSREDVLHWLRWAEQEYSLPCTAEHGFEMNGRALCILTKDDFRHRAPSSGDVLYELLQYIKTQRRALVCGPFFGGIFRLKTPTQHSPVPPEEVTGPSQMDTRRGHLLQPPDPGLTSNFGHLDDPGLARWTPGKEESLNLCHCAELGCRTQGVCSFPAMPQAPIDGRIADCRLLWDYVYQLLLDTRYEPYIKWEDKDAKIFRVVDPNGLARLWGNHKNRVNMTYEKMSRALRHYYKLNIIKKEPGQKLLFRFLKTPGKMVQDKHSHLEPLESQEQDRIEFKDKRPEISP
# How it was run: as §1
# ELF5 = biological target: T7, ELF5 (Homo sapiens, UniProt Q9UKW6-2 1-255)
# T7 sequence: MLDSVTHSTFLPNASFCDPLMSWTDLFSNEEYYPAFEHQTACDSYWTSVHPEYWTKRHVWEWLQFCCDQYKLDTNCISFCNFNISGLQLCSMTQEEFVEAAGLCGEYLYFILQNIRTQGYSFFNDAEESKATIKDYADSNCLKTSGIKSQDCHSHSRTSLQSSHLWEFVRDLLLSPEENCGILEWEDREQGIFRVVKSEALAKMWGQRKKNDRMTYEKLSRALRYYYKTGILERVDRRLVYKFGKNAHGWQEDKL
# How it was run: as §1
# SPIB = SPIB (Homo sapiens, UniProt Q01892 1-262)
# Sequence of SPIB (Q01892 whole entry): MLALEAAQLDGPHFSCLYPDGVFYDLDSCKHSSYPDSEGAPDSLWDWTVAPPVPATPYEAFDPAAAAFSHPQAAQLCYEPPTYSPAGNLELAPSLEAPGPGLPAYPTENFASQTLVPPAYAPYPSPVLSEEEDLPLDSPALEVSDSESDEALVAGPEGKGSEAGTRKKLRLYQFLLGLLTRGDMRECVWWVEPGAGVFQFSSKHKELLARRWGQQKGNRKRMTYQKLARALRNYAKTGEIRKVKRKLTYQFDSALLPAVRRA
# How it was run: as §1
# ELK4 = biological target: T8, ELK4 (Homo sapiens, UniProt P28324-2 1-405)
# T8 sequence: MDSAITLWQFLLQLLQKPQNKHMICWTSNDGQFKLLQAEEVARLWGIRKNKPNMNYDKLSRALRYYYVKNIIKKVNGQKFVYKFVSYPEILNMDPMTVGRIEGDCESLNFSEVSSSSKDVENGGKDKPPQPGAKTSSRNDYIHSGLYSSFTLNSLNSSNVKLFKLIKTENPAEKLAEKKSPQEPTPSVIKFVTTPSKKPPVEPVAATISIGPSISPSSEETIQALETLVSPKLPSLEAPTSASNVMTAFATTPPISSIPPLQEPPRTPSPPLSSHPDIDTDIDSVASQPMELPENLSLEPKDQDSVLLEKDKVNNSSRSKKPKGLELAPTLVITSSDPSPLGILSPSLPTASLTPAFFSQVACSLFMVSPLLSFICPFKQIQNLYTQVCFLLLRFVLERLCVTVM
# How it was run: as §1
# ELF3 = biological target: T9, ELF3 (Homo sapiens, UniProt P78545 1-371)
# T9 sequence: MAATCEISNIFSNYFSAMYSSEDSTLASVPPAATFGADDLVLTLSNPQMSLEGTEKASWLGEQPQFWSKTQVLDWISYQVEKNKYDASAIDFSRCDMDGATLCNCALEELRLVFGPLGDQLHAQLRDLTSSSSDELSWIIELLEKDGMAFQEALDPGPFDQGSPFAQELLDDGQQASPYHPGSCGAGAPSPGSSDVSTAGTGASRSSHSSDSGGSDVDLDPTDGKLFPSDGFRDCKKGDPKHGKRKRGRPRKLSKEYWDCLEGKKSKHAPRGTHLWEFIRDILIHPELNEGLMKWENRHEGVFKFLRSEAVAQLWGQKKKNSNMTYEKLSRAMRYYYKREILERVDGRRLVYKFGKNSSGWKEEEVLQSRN
# How it was run: as §1
# ETV3 = biological target: T10, ETV3 (Homo sapiens, UniProt P41162-2 1-143)
# T10 sequence: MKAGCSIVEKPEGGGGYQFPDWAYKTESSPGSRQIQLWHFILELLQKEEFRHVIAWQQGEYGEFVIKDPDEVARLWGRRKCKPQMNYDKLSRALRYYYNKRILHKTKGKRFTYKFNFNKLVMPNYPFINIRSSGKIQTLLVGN
# How it was run: as §1
sequence,measurement,setting,value
AAAGGC,binding signal,GABPA,"1.1 fold enrichment (6-mer frequency, TF over GST control)"
same,binding signal,FEV,"1.01 fold enrichment (6-mer frequency, TF over GST control)"
same,binding signal,SPIC,"1 fold enrichment (6-mer frequency, TF over GST control)"
same,binding signal,ELF4,"1.04 fold enrichment (6-mer frequency, TF over GST control)"
same,binding signal,ETV2,"1.04 fold enrichment (6-mer frequency, TF over GST control)"
same,binding signal,CRX,"1.03 fold enrichment (6-mer frequency, TF over GST control)"
same,binding signal,ETS2,"1 fold enrichment (6-mer frequency, TF over GST control)"
same,binding signal,ETV7,"1.03 fold enrichment (6-mer frequency, TF over GST control)"
same,binding signal,ELF5,"1 fold enrichment (6-mer frequency, TF over GST control)"
TCAGAC,binding signal,SPIC,"1.11 fold enrichment (6-mer frequency, TF over GST control)"
AGACTC,binding signal,SPIC,"1.06 fold enrichment (6-mer frequency, TF over GST control)"
CTAGGG,binding signal,SPIC,"1.07 fold enrichment (6-mer frequency, TF over GST control)"
GTATGA,binding signal,SPIB,"1.05 fold enrichment (6-mer frequency, TF over GST control)"
same,binding signal,SPIC,"1.09 fold enrichment (6-mer frequency, TF over GST control)"
same,binding signal,ELF4,"1.03 fold enrichment (6-mer frequency, TF over GST control)"
same,binding signal,ELK4,"1.01 fold enrichment (6-mer frequency, TF over GST control)"
same,binding signal,ELF3,"1.02 fold enrichment (6-mer frequency, TF over GST control)"
same,binding signal,ETS2,"1.01 fold enrichment (6-mer frequency, TF over GST control)"
same,binding signal,ETV3,"1.02 fold enrichment (6-mer frequency, TF over GST control)"
TGCAGA,binding signal,SPIB,"1.03 fold enrichment (6-mer frequency, TF over GST control)"
same,binding signal,SPIC,"1.06 fold enrichment (6-mer frequency, TF over GST control)"
same,binding signal,ELF4,"1 fold enrichment (6-mer frequency, TF over GST control)"
